# Results from PubChem BioAssay (EPA / NIEHS).
# A structure can be active in one record and inactive in another. Activity calls are given as the source filed them. How the source made its calls: active means hit-call score of the fitted dose curve at least 0.9, where 1 is the maximum; inactive means score below 0.9.
# Experiment: ATG_CRE_CIS: Attagene CIS-FACTORIAL HepG2 Assay for human cAMP Responsive Element (CRE) binding protein 3 (AID 2282926)
# Settings: HepG2 CRE cis-reporter, Attagene multiplexed mRNA; actives raise or lower the signal
# Summary of the method: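 Assay format: transient reporter transfection of HepG2, 24 h treatment, total RNA isolation with DNase I step. Reporter abundance read by fluorescence after PCR and capillary separation; DMSO-normalised gain or loss fitting.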
SMILES,AC50,outcome
Oc1cc(Cl)c(Cl)cc1Cl,39.7 µM (active),
CC(C)O.CC(C)O.OCCN(CCO)CCO.OCCN(CCO)CCO.[Ti],,inactive
N#Cc1cccnc1,,inactive
CCCCCCCCCCCCCl,,inactive
CN(C)C(=S)S,,inactive
Brc1ccc(Br)cc1,,inactive
CC1(C)[C@H](/C=C2\CCSC2=O)[C@@H]1C(=O)OCc1coc(Cc2ccccc2)c1,,inactive
Brc1ccc(Oc2c(Br)cc(Br)cc2Br)c(Br)c1,,inactive
CC(C=O)Cc1ccc2c(c1)OCO2 (stereo not drawn),,inactive
O=C(N[C@H]1CN2CCC1CC2)c1ccc2c(c1)OCCO2,,inactive
C#C[C@]1(O)CC[C@H]2[C@@H]3CCC4=CC(=O)CC[C@]4(C)[C@H]3CC[C@@]21C,,inactive
O=C(O)C1(c2ccc3c(c2)OC[C@H](Cc2ccc(-c4ccccc4)cc2)[C@H]3O)CCCC1,,inactive
O=c1oc2ccccc2c(O)c1C(CC(O)c1ccc(-c2ccc(Br)cc2)cc1)c1ccccc1 (stereo not drawn),39 µM (active),inactive
O=C(O)COc1cc(Cl)c(Cl)cc1Cl,,inactive
COc1nn(C(=O)NS(=O)(=O)c2ccccc2OC(F)(F)F)c(=O)n1C,,inactive
Fc1cccc(Cl)c1CCl,41.8 µM (active),
O=C(NC(=O)c1c(F)cccc1F)Nc1cc(Cl)c(F)c(Cl)c1F,,inactive
OCCN(CCO)CCO,,inactive
COc1ccc(N)cc1,,inactive
O=c1nc(O)n(Cl)c(=O)n1Cl,,inactive
COCC(=O)N(c1c(C)cccc1C)[C@H](C)C(=O)OC,,inactive
CCCCCCCCCCCCCCC(Br)C(=O)O (stereo not drawn),,inactive
